# Results published in ChEMBL document CHEMBL3988442, “University of Dundee, Small-Polar-MMV Screening Library” (2021).
# Among all 69,000 compounds or so, about 1,000 (1.4%) showed an effect of 50% or more. The sample holds strong results, similar compounds and a random draw of the others, so the mix is not that of the screen.
# Test system: Leishmania donovani
# Assay: Leishmania intramacrophage assay
# Assay type: functional, organism-based
# Set-up: scale not given: in the data most compounds retested in dose-response had high values
smiles,measurement,setting,value
Cc1nc(CN(C)c2nccc(C(F)(F)F)n2)cs1,Percent Effect,"30.3 µM, […]",5.886%
Cc1cnn(CCNc2nc(C)cc(N(C)C)n2)c1,Percent Effect,"30.3 µM, […]",-24.91%
CC(C)c1ccc(/C=C/CC(=O)NC2CCN(C(N)=O)C2)cc1 (stereo not drawn),Percent Effect,"30.3 µM, […]",6.492%
CC(C)c1ccc(/C=C/CC(=O)NC2CCN(C(N)=O)CC2)cc1,Percent Effect,"30.3 µM, […]",-5.908%
COCCN1CCC(NC(=O)C/C=C/c2ccc(C(C)C)cc2)CC1,Percent Effect,"30.3 µM, […]",51.69%
O=C(CC1CC1)N1CCN(Cc2ccncc2)c2ncccc2C1.O=C(O)C(F)(F)F.O=C(O)C(F)(F)F,Percent Effect,"30.3 µM, […]",-1.398%
CCc1cc(C(=O)N2CCC3(CCCN(CC4CC4)C3=O)C2)cs1 (stereo not drawn),Percent Effect,"30.3 µM, […]",12.28%
NC(=O)C1CN(Cc2c(O)ccc3oc4c(c23)CCCC4)CCO1 (stereo not drawn),Percent Effect,"30.3 µM, […]",24.24%
Oc1ccc2oc3c(c2c1CN1CCOCC1)CCCC3,Percent Effect,"30.3 µM, […]",27.1%
O=C1NCCCc2c1oc1ccc(O)c(CN3CCOCC3)c21,Percent Effect,"30.3 µM, […]",56.93%
CN1CCOC(CNCc2csc(C3CCCCC3)n2)C1 (stereo not drawn),Percent Effect,30 µM,56.43%
Cc1nc(CNCC2CN(C)CCO2)cs1 (stereo not drawn),Percent Effect,"30 µM, 30.03 µM",33.12%
CN1CCOC(CNCc2csc(C3CCCC3)n2)C1 (stereo not drawn),Percent Effect,30 µM,13.96%
COc1ccc(CN2C[C@@H]3CC[C@H](C2)N(Cc2snnc2C)C3)cc1,Percent Effect,"30.3 µM, […]",-20.42%
NS(=O)(=O)NCC1(c2ccccc2Br)CC1,Percent Effect,"30.3 µM, […]",94.29%
CN(C)S(=O)(=O)NCC1(c2ccccc2Br)CC1,Percent Effect,"30.3 µM, […]",-4.461%
CS(=O)(=O)NCC1(c2ccccc2Br)CC1,Percent Effect,"30.3 µM, […]",-0.01271%
CC(C)(O)c1cc(CC2(NCc3ccccc3Cl)COC2)no1,Percent Effect,"30.3 µM, […]",25.25%
CC(C)n1cnnc1CCNCc1cn(CCC(N)=O)c2ccccc12,Percent Effect,"30.3 µM, […]",32.43%
CC(NCc1cn(CCC(N)=O)c2ccccc12)c1nncn1C (stereo not drawn),Percent Effect,"30.3 µM, […]",-7.777%
Cc1ccc(C(C)NCc2cn(CCC(N)=O)c3ccccc23)cc1C (stereo not drawn),Percent Effect,"30.3 µM, […]",88.97%
O=C(Cn1c(=O)nc2n1C(=O)N(c1ccccc1)C2)NC1CCCCC1,Percent Effect,"30.3 µM, […]",-29.26%
COc1ccccc1CN1C(=O)O[C@@H]2CN(Cc3cccc(C)n3)C[C@@H]21,Percent Effect,"30.3 µM, […]",-18.87%
CC(C)c1nnc2n1CC(CNCc1nc3ccccc3s1)CC2 (stereo not drawn),Percent Effect,"30.3 µM, […]",-6.919%
O=C(Nc1c(N2CCCC2)cccc1N1CCCC1)c1cnccn1,Percent Effect,"30.3 µM, […]",2.563%
O=C(Nc1c(N2CCCC2)cccc1N1CCCC1)c1ccccn1,Percent Effect,"30.3 µM, […]",56.83%
O=C(Nc1c(N2CCCC2)cccc1N1CCCC1)c1cnsn1,Percent Effect,"30.3 µM, […]",-91.54%
N#Cc1ccccc1CN1C[C@@H]2CC[C@H](C1)N(CC1CC1)C2=O,Percent Effect,"30 µM, 30.03 µM",6.562%
COc1ccc(CNC(=O)CCc2c(C)noc2C)cc1F,Percent Effect,"30.3 µM, […]",14.24%
c1ccc(Cc2nc(CNC3CCC4(CCNCC4)CC3)no2)cc1,Percent Effect,"30.3 µM, […]",-22.96%
CCOC(=O)N1CCN(C(=O)C2CC(=O)N(c3ccccc3Br)C2)CC1 (stereo not drawn),Percent Effect,"30.3 µM, […]",15.14%
Cc1c(Cl)cccc1NCc1nc2n(n1)CCCCC2,Percent Effect,"30.3 µM, […]",55.49%
Cc1ccccc1NCc1nc2n(n1)CCCCC2,Percent Effect,"30.3 µM, […]",-2.813%
Cc1ccc(Cl)cc1NCc1nc2n(n1)CCCCC2,Percent Effect,"30.3 µM, […]",5.268%
Cl.Cl.O=C(NCc1cncc2c1CCN(Cc1cccc(F)c1)C2)C1CC1,Percent Effect,"30 µM, 30.03 µM",-3.8%
CC(NC(=O)NCCn1ccnc1)c1nncn1C (stereo not drawn),Percent Effect,"30.3 µM, […]",-59.34%
CCc1nc(NC(=O)NCCc2scnc2C)nn1C,Percent Effect,"30.3 µM, […]",-19.54%
CC1CCCN(Cc2csc(-c3ncccn3)n2)CC1 (stereo not drawn),Percent Effect,"30 µM, 30.03 µM",43.73%
CCCC1CCCN(Cc2csc(-c3cnn(C)c3)n2)CC1 (stereo not drawn),Percent Effect,"30 µM, 30.03 µM",-20.44%
CCCC1CCCN(Cc2csc(-c3ncccn3)n2)CC1 (stereo not drawn),Percent Effect,30 µM,77.24%
CC(CN1CCC2(CC1)N=C(c1cccnc1)NC2=O)c1ccccc1 (stereo not drawn),Percent Effect,"30.3 µM, […]",100.2%
O=C1NC(c2cccnc2)=NC12CCN(CCCc1ccccc1)CC2,Percent Effect,"30.3 µM, […]",-4.495%
CC1=NC2(CCN(CC(C)c3ccccc3)CC2)C(=O)N1 (stereo not drawn),Percent Effect,"30.3 µM, […]",10.6%
Cc1nc(CN2CCCC(CCc3c(F)cccc3F)C2)c[nH]1 (stereo not drawn),Percent Effect,"30 µM, 30.03 µM",47.92%
Cc1nc(CN2CCCC(CCc3ccc(F)cc3F)C2)c[nH]1 (stereo not drawn),Percent Effect,"30 µM, 30.03 µM",30.76%
Cc1nc(CN2CCCC(CCc3ccc(F)c(F)c3)C2)c[nH]1 (stereo not drawn),Percent Effect,"30.3 µM, […]",65.39%
COCC1CN(C(=O)Nc2cc(-n3cccc3)ccc2F)CCO1 (stereo not drawn),Percent Effect,"30.3 µM, […]",7.734%
CNC(=O)CN1CCOC(c2cccc(N)n2)C1 (stereo not drawn),Percent Effect,"30.3 µM, […]",18.21%
CN(Cc1nnc(C2CC2)n1C)C1CCN(Cc2nccn2C)C1 (stereo not drawn),Percent Effect,30 µM,20.02%
O=C(NCCc1nncn1C1CC1)C1(Cc2ccccc2)CCC1,Percent Effect,"30.3 µM, […]",8.956%
CN(C)CCN(Cc1ccccn1)Cc1ccnn1C1CCCCO1.O=C(O)CC(O)(CC(=O)O)C(=O)O (stereo not drawn),Percent Effect,"30.3 µM, […]",29.57%
Cc1sc2nc(CCN)nc(N(C)CCCC3CCCO3)c2c1C (stereo not drawn),Percent Effect,"30.3 µM, […]",63.54%
CCCSc1nn(CCN(C)C)c2nc3sc(C)c(CC)c3c(=O)n12,Percent Effect,"30.3 µM, […]",45.45%
Cc1sc2nc(CCN)nc(N(CCN(C)C)CC3CCCO3)c2c1C (stereo not drawn),Percent Effect,"30.3 µM, […]",38.72%
CCN(CCN(C)C)c1nc(CCN)nc2sc(C)c(C)c12,Percent Effect,"30.3 µM, […]",54.95%
CC(=O)N1CCc2c(nc(N(C)C)nc2N(C)CCCC2CCCO2)C1 (stereo not drawn),Percent Effect,"30.3 µM, […]",-1.539%
COCCN(CC1CC1)c1nc(CCN)nc2sc(C)c(C)c12,Percent Effect,"30.3 µM, […]",77.93%
Cc1nn(C2CCS(=O)(=O)C2)c(O)c1Cc1ccccc1 (stereo not drawn),Percent Effect,"30.3 µM, […]",20.59%
Cc1csc(CN(CC2CCCO2)C(=O)c2ccc(C)nc2C)n1 (stereo not drawn),Percent Effect,"30.3 µM, […]",-39.1%
Cc1cc(=O)n(C)cc1NC(=O)Cc1cccc(Cl)c1,Percent Effect,"30.3 µM, […]",-5.155%
CCOCC1CN(CC2CC2)Cc2nn(CC3CC3)cc21.O=C(O)C(F)(F)F (stereo not drawn),Percent Effect,"30.3 µM, […]",-3.875%
CNC(=O)c1ccc(C2CN(C(=O)c3cnn(C)c3)CCO2)nc1 (stereo not drawn),Percent Effect,"30.3 µM, […]",4.595%
CN(C)CCO[C@@H]1CC[C@H]2[C@H]1OCCN2C(=O)COc1ccccc1.O=C(O)C(F)(F)F,Percent Effect,"30 µM, 30.03 µM",28.35%
NS(=O)(=O)c1ccc(N2CCN(CCCc3cn[nH]c3)CC2)cc1,Percent Effect,"30.3 µM, […]",-5.312%
COc1ccc(S(=O)(=O)N2CCC[C@@H]3CN(C(=O)C4CC4)C[C@@H]32)cc1F,Percent Effect,"30.3 µM, […]",-21.4%
COc1cc(C(C)=O)ccc1OCCNCc1ccco1.Cl,Percent Effect,"30.3 µM, […]",31.62%
COc1cc(CNCc2ccco2)ccc1OCCO.Cl,Percent Effect,"30.3 µM, […]",36%
CCCc1ccc(OCCNCc2ccco2)c(OC)c1.Cl,Percent Effect,"30.3 µM, […]",65.86%
